# A selection: hits, their analogues and other compounds. The true share with any hit is near 10%.
# hNpr1 antagonist – blocks ANP-stimulated signaling of human Npr1 receptor; hit rate 1.6% among 76,000; HEK293 hNpr1 GloSensor cGMP, ANP-stimulated luminescence; Potency, µM (doses to about 46.3 µM), for inactives: at the top dose activity change, negative = inhibition, hits mostly inhibitors; calls by dose curve; further: on the % scale 0 is the no-effect control and ±100 the full control effect; nearly all actives have a fitted effect of over 60% in size
#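 Compound pre-incubated 30 min at room temperature on GloSensor-loaded HEK293 cells stably carrying hNpr1 and the pGS-40F cGMP biosensor. Stimulation uses hNppA at 0.1 nM final; luminescence is taken at baseline and 20 min post-agonist.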
# GPT2 inhibitor – GPT2 alanine aminotransferase inhibition. Q8TD30. Recombinant GPT2, coupled pyruvate oxidase/HRP Amplex Red fluorescence. Potency, µM (top dose mostly 57.7 µM), for inactives: at the top dose activity change, negative = inhibition, most hits filed as inhibitors. hit rate 0.25% among 100,000. AID 1671188; further: on the % scale 0 is the no-effect control and ±100 the full control effect; nearly all actives have a fitted effect of over 60% in size
#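 Fluorescence of coupled pyruvate oxidase/HRP/Amplex Red system (50uM Amplex, 30 min, dark) reports pyruvate formed by GPT2. Enzyme reaction: 10ng/uL GPT2, 2mM L-alanine, 250uM a-KG, 30 min room temperature, pH 7.5; 50uM AOA control.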
# FLuc inh-1 – Photinus pyralis luciferase inhibition | hit rate 2.5% among 76,000 | purified P. pyralis luciferase, luminescence, biochemical | Potency, µM (titrated, usually from 115 µM), usual class: inhibitors | P08659; further: on the % scale 0 is the no-effect control and ±100 the full control effect; nearly all actives have a fitted effect of over 65% in size
# Target sequence (P08659 whole entry, looked up): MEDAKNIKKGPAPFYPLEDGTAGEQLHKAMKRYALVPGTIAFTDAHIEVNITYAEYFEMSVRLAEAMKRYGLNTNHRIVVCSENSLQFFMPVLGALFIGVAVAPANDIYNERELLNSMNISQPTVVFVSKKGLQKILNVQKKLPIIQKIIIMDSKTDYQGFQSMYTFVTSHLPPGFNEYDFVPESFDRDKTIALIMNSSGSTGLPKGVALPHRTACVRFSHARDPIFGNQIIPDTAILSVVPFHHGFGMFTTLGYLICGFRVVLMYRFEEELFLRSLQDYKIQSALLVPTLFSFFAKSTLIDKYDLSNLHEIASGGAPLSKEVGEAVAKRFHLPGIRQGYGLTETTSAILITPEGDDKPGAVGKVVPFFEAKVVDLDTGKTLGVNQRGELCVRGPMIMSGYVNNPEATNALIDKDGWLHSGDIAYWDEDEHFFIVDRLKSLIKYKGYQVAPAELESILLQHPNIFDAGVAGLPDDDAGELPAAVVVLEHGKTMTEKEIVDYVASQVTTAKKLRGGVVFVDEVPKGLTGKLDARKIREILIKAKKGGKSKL
#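 Inhibitors were tested against purified firefly luciferase in a biochemical, low-substrate format (both substrates at 10uM) and luminescence measured with a CCD imager.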
# NIH3T3 tox – NIH 3T3 cell cytotoxicity | NIH 3T3 viability, CellTiter-Glo ATP luminescence, 48-72 h | hit rate 4.3% among 94,000 | Potency, µM (series often up to 96.7 µM), for inactives: at the top dose activity change, negative = cytotoxicity, actives largely listed as inhibitors; further: on the % scale 0 is the no-effect control and ±100 the full control effect; nearly all actives have a fitted effect of over 55% in size
#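 First NIH 3T3 cells are plated at 400 cells/well; next compound is pinned in; then plates incubate 48 or 72 hr at 37 °C; finally CellTiter-Glo is added and luminescence read after 10 min.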
# HEK cytotox – HEK 293 cell cytotoxicity; HEK 293 viability, ATP luminescence (CellTiter-Glo), 48-72 h; Potency, µM (titrated, usually from 115 µM), without a hit: at the highest dose activity change, negative = cytotoxicity, actives largely listed as inhibitors; hit rate 6.6% among 94,000; AID 1345083; further: on the % scale 0 is the no-effect control and ±100 the full control effect; nearly all actives have a fitted effect of over 60% in size
#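 Read-out: CellTiter-Glo ATP luminescence. Cells: HEK 293, 250 cells/well. Exposure: 48 or 72 hr, 37 degree Celsius.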
# FLuc SDR no ATP – binders stabilizing firefly luciferase, without ATP; shares compounds with FLuc inh-1; Purified FLuc-C-HiBiT, Nano-Glo HiBiT luminescence, no ATP; Potency, µM (top dose mostly 32.7 µM), for the others: at the top dose activation (signal gain), most hits filed as activators; hit rate 7.8% among 1,300; AID 1963318; further: nearly all actives have a fitted effect of over 55% in size
# FLuc SDR ATP – binders stabilizing firefly luciferase, plus ATP. purified FLuc-C-HiBiT + ATP, HiBiT complementation luminescence. AID 1963319. shares compounds with FLuc inh-1. Potency, µM (top dose mostly 32.7 µM), inactives show at the highest dose activation (gain of signal), usual class: activators. hit rate 8.7% among 1,300;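 further: signal reports ligand binding via conformational change of the enzyme rather than luciferase catalysis; % of control where 0% means no effect; nearly all actives have a fitted effect of over 55% in size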
# FLuc inh-2 – firefly luciferase enzyme inhibition; hit rate 42% among 1,300; Potency, µM (highest dose often 32.7 µM), for the others: at the highest dose activity change, negative = inhibition, actives largely listed as inhibitors; AID 1963320; shares compounds with FLuc inh-1; purified FLuc-C-HiBiT enzyme, luciferin luminescence; further: on the % scale 0 is the no-effect control and ±100 the full control effect; nearly all actives have a fitted effect of over 70% in size
# Starred values were filed as active, the others as inactive; i = inactive; ? = inconclusive; . = no result given; [ ] = remark or other dose. Unless noted, the call rests on the fitted dose curve; in most records, active means well fitted curve in the direction sought with a large enough effect; inconclusive means small, poorly fitted or top-dose-only effect, or another doubt; inactive means no such curve, though single readings can be large; an effect the other way counts as inactive or inconclusive. Potency means the concentration at half of the fitted maximal effect.
SMILES,hNpr1 antagonist,GPT2 inhibitor,FLuc inh-1,NIH3T3 tox,HEK cytotox,FLuc SDR no ATP,FLuc SDR ATP,FLuc inh-2
Cc1ccccc1-c1nc(C2CC(=O)N(c3ccc(F)cc3)C2)no1 (centres undefined),-18%,?,i,?,?,.,.,.
Cc1ccc(NC(=O)Nc2ccc(C)n(CC(=O)NCC(C)C)c2=O)cc1,-29%,-18%,0.89µM*,?,?,3.9µM*,?,1.1µM*
CC1=C[C@@H](CNC(=O)c2ccncc2)[C@H](C(C)C)C[C@H]1CC(=O)N1CCOCC1,?,-8%[88.5 µM],13µM*,-2%[138 µM],-11%[172 µM],10%[49.3 µM],14%[49.3 µM],-13%[49.3 µM]
COc1ccc2cc(C3CN(C(=O)CCc4n[nH]c(C)n4)CCO3)ccc2c1 (centres undefined),?,-3%,2.5µM*,?,-24%,?,?,9.9µM*
CC=C1NC(=O)[C@H]2CSSCCC=C[C@H](CC(=O)N[C@H](C(C)C)C(=O)N2)OC(=O)[C@H](C(C)C)NC1=O,.,4%,.,.,.,.,.,.
O=C(Nc1nccs1)c1ccc2c(c1)OCCN(c1ccccc1)C2,-18%[70.6 µM],-18%[88.5 µM],?,?,-26%[172 µM],.,.,.
O=C(NCCCN1CCCC1)c1ccc(-c2ccc(N3CCCCC3)nc2)cc1,0%,i,?,?,?,.,.,.
Cc1ccc(C(=O)Nc2ccc(-c3nc4ccccc4s3)cc2C)cc1C,.,.,.,.,.,9%,9%,-5%
CCC1=C(C(=O)OC)C(c2cccc(OC)c2)N2C(CC(=O)NC3CC3)=CSC2=N1 (centres undefined),-14%,i,i,i,-1%,.,.,.
COc1cccc(CNC(=O)c2ccc(-c3ccc(N4CCSCC4)nc3)cc2)c1,?,i,?,-14%,?,.,.,.
Cn1ccnc1CN1CCOc2cc([S+](=O)([O-])Nc3nncs3)ccc2C1,5%[70.6 µM],-9%[88.5 µM],i,?,5%[172 µM],.,.,.
CCOc1cccc(-c2nc(C3CCOC3)no2)c1 (centres undefined),1%,4%,13µM*,1%,i,13%,11%,-3%
Cc1ccc(C(=O)N2CCC3(CC2)NCCc2c3[nH]c3ccccc23)s1,-11%,i,i,?,?,.,.,.
O=C(c1cccc(F)c1)N1CCN(C(=O)c2nnn3c2COC(c2ccc(F)cc2)C3)CC1 (centres undefined),?,i,i,-18%,?,.,.,.
Cc1ccc(-n2ncc3c(N4CCC(Cc5ccccc5)CC4)ncnc32)cc1,.,.,.,.,.,16%,16%,-17%
CCc1noc(-c2cn(C3CCN(C(=O)c4ccc5[nH]ccc5c4)CC3)nn2)n1,-3%,2%,i,-15%,?,.,.,.
COc1ccc(-c2nc(CN3CCC(F)(F)CC3)c(C)o2)c(OC)c1C,2%,2%,i,?,?,.,.,.
CN1CCN(c2ccc(-c3cc4c(ccn4C)c(C(=O)NCCC(N)=O)n3)cc2)CC1,-3%[70.6 µM],2%[88.5 µM],7.1µM*,79µM*,71µM*,26%[49.3 µM],17%[49.3 µM],14µM*
CC(C)NC(=O)N1CCC(c2nc(CCOCC3CCOCC3)no2)C1 (centres undefined),4%,i,i,-13%,-7%,.,.,.
CN1C(=O)COC[C@@H]1[C@H](O)c1ccc(NC(=O)c2ccc(F)cc2)cc1,-6%[70.6 µM],-3%[88.5 µM],i,-8%[138 µM],-10%[172 µM],.,.,.
Cc1ccc(C(=O)NC[C@H]2O[C@@H](CC(=O)NC(C)C)[C@H](O)[C@@H]2O)cc1,0%[70.6 µM],-5%[88.5 µM],i,2%[174 µM],i,.,.,.
CN(C)c1cccc(-c2cn(C)c(=O)n3cc(COc4ccnn4C)nc23)c1,5%[70.6 µM],i,i,?,?,.,.,.
CN(C)C1CCN(c2ncnc3c2cnn3-c2ccccc2)CC1,.,.,.,.,.,13%,11%,-6%
Oc1ccc(Cl)cc1CN1CCOc2c(O)cc(-c3nc4ccccc4s3)cc2C1,.,.,.,.,.,15%,10%,-3%
COc1ccccc1-n1c(=O)c(C(=O)N2CCN(C(=O)c3ccccc3)CC2)nc2cccnc21,.,i,.,-7%,-1%,.,.,.
SMILES,hNpr1 antagonist,GPT2 inhibitor,FLuc inh-1,NIH3T3 tox,HEK cytotox,FLuc SDR no ATP,FLuc SDR ATP,FLuc inh-2
CCOc1ccccc1CN1CCC2(CCN(C(=O)c3ccccc3Cl)CC2)Oc2ccccc21,0%,?,i,?,?,.,.,.
COc1ccccc1-c1cccc(C(=O)N2CCC[C@H]2C(=O)NCC2CC2)c1,.,i,.,-19%[138 µM],?,.,.,.
CCOc1ccc(-c2cc3c(=O)n(CCNC(=O)c4cccc(N(C)C)c4)ccn3n2)cc1,-28%,i,2.5µM*,-24%,?,29%,?,3.9µM*
COc1ccc(C(=O)NCCC2CCN(C(=O)Nc3cc(F)cc(F)c3)CC2)cc1,-26%,4%,6.3µM*,-30%,?,?,15%,?
CC1(c2ccccc2)N(Cc2ccccc2)C(=O)OC12CCN(Cc1ccc(O)cc1)CC2 (centres undefined),-19%,0%,i,?,?,.,.,.
CC(C)(C)c1ccc(C(=O)Nc2ccc([C@H]3OCC(=O)N[C@@H]3CO)cc2)cc1,-1%[70.6 µM],i,10µM*,89µM*,?,27%[49.3 µM],16%[49.3 µM],?
OC1CC(c2cc(N3CCC(c4nnc5ccccn45)CC3)ncn2)C1 (centres undefined),3%,1%,i,-2%,-1%,.,.,.
CCOc1cc(=O)n2c(c1C(=O)Nc1ccc(Br)cc1F)CCCC2,-9%,-11%,i,-23%,-29%,.,.,.
O=C(O)c1cccc(-c2noc(-c3cccc(C(F)(F)F)c3)n2)c1,.,.,.,.,.,?,0.039µM*,0.016µM*
COc1ccc(C(=O)N2CCN(c3cc(C(F)(F)F)nc(C)n3)CC2)cc1,4%,0%,i,-24%,?,.,.,.
Cc1ccc(NC(=O)N2CCC(CCNC(=O)C3CC3)CC2)cc1,-5%,i,10µM*,-19%,?,?,?,?
CNC(=O)c1cc(C)nc2onc(C3CCN(C(=O)c4ccccc4OC)C3)c12 (centres undefined),.,.,.,0%,2%,.,.,.
COc1ccc(-c2cn3nc(SCC(=O)Nc4cc(C)cc(C)c4)ccc3n2)cc1,.,.,.,.,.,15%,12%,?
Cc1ccc2oc(-c3ccc(C)c(NC(=O)/C=C/c4ccc(Cl)cc4)c3)nc2c1,.,.,.,.,.,22%,15%,?
CC(C)c1noc(-c2cn(C3CCCN(C(=O)c4ccsc4)C3)nn2)n1 (centres undefined),-16%,i,i,-24%,?,.,.,.
COc1cccc(-c2cn3ncsc3n2)c1,.,.,.,.,.,22%,16%,?
CCc1cccc(-n2nnc(-c3nsc(NC(=O)c4cccs4)n3)c2C)c1,.,.,.,.,.,13%,14%,-19%
Cc1noc(C2CC3(CCN(C(=O)c4ccoc4)CC3)CN2C)n1 (centres undefined),.,i,.,-8%,i,.,.,.
COc1ccc(N2CCN(C(=O)c3noc(-c4ccc(C)cc4)n3)CC2)cc1,-21%,1%,14µM*,?,?,23%,15%,?
CC(c1cccs1)N(C)C(=O)Cc1ccc(F)cc1 (centres undefined),0%[70.6 µM],-5%[88.5 µM],i,-15%[138 µM],?,.,.,.
O=C(O)c1ccc(-c2noc(-c3ccccc3F)n2)cc1,.,.,.,.,.,?,0.25µM*,0.2µM*

# From PubChem BioAssay
